Measurements from PubChem BioAssay (EPA / NIEHS).
Results filed as inconclusive are left out. Calls of active or inactive are those of the source. The calls were made as follows: active = hit-call score of the fitted dose curve at least 0.9, where 1 is the maximum; inconclusive = response in the unintended direction; inactive = score below 0.9.

Assays:
[1] = target: human Opioid Receptor Mu (Opiate Mu), OPRM1 (gene 4988) (UniProt P35372); test: NVS_GPCR_hOpiate_mu: NovaScreen (NVS) G Protein-Coupled Receptor Assay for human Opioid Receptor Mu (Opiate Mu) (AID 2283290);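 also: hits lower bound tracer signal versus DMSO meaning displacement of the ligand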
Procedure, shortened: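 Primary screen in duplicate at 25 uM, with actives followed in concentration series. CHO-derived receptor membranes, cell-free; bound radioligand read by scintillation counting after filtration at 2.5 h, decrease scored against DMSO.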

[2] = target: rat Serotonin, 5-Hydroxytryptamine Receptor (5HT), Non-Selective Binding, Htr1a (gene 24473) (UniProt P19327); test: NVS_GPCR_r5HT_NonSelective: NovaScreen (NVS) G Protein-Coupled Receptor Assay for rat Serotonin, 5-Hydroxytryptamine Receptor (5HT), Non-Selective Binding (AID 2283295)
Procedure, shortened: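 Radioligand displacement on rat cortical membranes, 1 h incubation, filter-based scintillation counting. Primary duplicates at 25 uM, actives retested in concentration series; loss of signal fitted against DMSO as baseline.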

[3] = target: Metabotropic glutamate receptor 1 (Rattus norvegicus) (UniProt P23385); test: NVS_GPCR_rmMGluR1: NovaScreen (NVS) G Protein-Coupled Receptor Assay for rat Glutamate Metabotropic Receptor 1 (MGluR1) (AID 2283305)
Sequence of Metabotropic glutamate receptor 1 (Rattus norvegicus) (P23385 whole entry, looked up): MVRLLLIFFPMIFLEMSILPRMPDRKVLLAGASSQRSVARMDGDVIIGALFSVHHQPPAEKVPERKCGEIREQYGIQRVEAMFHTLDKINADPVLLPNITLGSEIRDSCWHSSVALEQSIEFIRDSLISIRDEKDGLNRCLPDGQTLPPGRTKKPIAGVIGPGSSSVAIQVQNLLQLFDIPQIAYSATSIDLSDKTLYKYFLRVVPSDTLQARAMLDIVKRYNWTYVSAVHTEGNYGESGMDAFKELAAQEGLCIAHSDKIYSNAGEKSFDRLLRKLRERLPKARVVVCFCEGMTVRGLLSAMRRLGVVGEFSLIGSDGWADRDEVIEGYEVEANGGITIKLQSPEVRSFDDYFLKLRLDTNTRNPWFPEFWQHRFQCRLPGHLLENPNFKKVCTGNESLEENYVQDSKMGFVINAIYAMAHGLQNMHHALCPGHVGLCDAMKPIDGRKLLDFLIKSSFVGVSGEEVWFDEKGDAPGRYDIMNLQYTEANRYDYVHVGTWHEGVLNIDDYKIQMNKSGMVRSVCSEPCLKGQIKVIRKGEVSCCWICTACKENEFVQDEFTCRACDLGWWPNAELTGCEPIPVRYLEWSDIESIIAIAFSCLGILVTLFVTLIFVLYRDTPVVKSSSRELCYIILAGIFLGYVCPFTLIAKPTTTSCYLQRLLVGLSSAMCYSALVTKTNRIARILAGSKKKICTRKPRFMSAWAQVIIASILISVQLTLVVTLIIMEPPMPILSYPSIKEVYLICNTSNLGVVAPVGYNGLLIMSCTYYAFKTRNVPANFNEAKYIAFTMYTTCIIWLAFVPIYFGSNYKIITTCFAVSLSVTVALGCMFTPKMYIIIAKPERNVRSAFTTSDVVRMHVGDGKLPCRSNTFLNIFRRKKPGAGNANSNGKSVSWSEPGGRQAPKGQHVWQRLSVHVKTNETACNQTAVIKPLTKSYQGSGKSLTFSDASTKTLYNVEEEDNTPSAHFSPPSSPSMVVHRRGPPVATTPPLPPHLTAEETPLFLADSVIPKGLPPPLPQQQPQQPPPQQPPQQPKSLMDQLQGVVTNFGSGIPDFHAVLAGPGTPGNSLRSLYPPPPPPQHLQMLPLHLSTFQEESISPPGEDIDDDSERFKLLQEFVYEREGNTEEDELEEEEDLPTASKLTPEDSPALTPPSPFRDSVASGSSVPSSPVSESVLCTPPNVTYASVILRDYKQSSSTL
Procedure, shortened: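 Rat cerebellum membrane preparation, radioligand displacement binding read by filter-based scintillation counting 1 hour after dosing. Initial duplicate single-point screen at 25 uM, then concentration-response up to 50 uM; loss of signal versus DMSO baseline scored.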

[4] = target: rat Opioid Receptor, Non-selective Sodium (Na+) Binding, Oprm1 (gene 25601) (UniProt P33535); test: NVS_GPCR_rOpiate_NonSelectiveNa: NovaScreen (NVS) G Protein-Coupled Receptor Assay for rat Opioid Receptor, Non-selective Sodium (Na+) Binding (AID 2283311)
Sequence of rat Opioid Receptor, Non-selective Sodium (Na+) Binding, Oprm1 (gene 25601) (P33535 whole entry, looked up): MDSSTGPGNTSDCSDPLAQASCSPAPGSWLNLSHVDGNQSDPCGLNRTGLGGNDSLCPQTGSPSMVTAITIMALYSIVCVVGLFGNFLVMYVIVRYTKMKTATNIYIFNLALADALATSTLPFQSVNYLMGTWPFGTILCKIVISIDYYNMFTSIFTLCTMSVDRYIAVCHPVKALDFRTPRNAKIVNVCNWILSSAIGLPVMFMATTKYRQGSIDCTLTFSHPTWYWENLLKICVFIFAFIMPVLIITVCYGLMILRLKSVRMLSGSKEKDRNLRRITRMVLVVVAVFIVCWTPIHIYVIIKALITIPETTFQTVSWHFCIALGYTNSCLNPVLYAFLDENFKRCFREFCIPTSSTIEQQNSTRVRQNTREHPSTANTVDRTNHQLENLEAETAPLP
Procedure, shortened: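 Rat forebrain membranes, radioligand displacement with filter scintillation counting, 1.5 h incubation. Screened in duplicate at 25 µM; hits then run in concentration-response up to 50 µM; loss of binding fitted versus DMSO.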

[5] = target: guinea pig Bradykinin Receptor B2 (BK2), BDKRB2 (gene 100135486) (UniProt O70526); test: NVS_GPCR_gBK2: NovaScreen (NVS) G Protein-Coupled Receptor Assay for guinea pig Bradykinin Receptor B2 (BK2) (AID 2283292)
Sequence of guinea pig Bradykinin Receptor B2 (BK2), BDKRB2 (gene 100135486) (O70526 whole entry, looked up): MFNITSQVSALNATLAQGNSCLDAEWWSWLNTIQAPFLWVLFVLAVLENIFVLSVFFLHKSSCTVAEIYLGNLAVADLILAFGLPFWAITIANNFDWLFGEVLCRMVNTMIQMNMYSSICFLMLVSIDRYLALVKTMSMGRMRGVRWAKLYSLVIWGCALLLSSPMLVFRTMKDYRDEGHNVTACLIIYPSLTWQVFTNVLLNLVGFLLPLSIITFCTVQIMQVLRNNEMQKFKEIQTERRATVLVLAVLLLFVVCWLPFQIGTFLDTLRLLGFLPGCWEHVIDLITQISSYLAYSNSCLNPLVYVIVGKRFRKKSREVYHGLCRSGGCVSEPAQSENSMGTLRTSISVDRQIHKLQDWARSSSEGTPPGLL
Procedure, shortened: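 Radioligand displacement on guinea pig ileum membranes for 1 h, read by filter-based scintillation counting; loss of signal relative to DMSO. Compounds were screened in duplicate at 25 uM, and those passing the threshold were retested in concentration-response up to 50 uM.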

[6] = target: mouse Cholecystokinin, CCK2 Receptor (CCKB), Cckbr (gene 12426) (UniProt P56481); test: NVS_GPCR_mCKKBCentral: NovaScreen (NVS) G Protein-Coupled Receptor Assay for mouse Cholecystokinin, CCK2 Receptor (CCKB) (AID 2283293)
Sequence of mouse Cholecystokinin, CCK2 Receptor (CCKB), Cckbr (gene 12426) (P56481 whole entry, looked up): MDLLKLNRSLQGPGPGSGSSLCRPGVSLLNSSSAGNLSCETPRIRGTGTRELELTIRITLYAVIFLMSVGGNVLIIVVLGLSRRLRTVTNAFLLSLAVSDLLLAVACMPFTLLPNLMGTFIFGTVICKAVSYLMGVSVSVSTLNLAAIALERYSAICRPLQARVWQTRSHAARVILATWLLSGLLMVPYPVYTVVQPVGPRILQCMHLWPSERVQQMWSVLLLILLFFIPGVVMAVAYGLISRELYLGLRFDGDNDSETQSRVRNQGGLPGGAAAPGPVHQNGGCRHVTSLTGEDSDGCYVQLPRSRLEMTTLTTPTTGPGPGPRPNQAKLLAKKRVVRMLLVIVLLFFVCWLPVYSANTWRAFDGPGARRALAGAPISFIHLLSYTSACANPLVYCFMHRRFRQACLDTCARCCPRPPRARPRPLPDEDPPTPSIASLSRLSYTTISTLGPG
Procedure, shortened: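 Radioligand displacement binding on mouse forebrain membranes, 2 h exposure, filter-based scintillation counting. Primary screen in duplicate at 25 uM; actives (e.g. ≥30% inhibition) retested in concentration-response up to 50 uM; loss of binding signal relative to DMSO.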

[7] = target: guinea pig Serotonin, 5-Hydroxytryptamine Receptor 4 (5HT4), HTR4 (gene 100135548) (UniProt O70528); test: NVS_GPCR_g5HT4: NovaScreen (NVS) G Protein-Coupled Receptor Assay for guinea pig Serotonin, 5-Hydroxytryptamine Receptor 4 (5HT4) (AID 2283294)
Sequence of guinea pig Serotonin, 5-Hydroxytryptamine Receptor 4 (5HT4), HTR4 (gene 100135548) (O70528 whole entry, looked up): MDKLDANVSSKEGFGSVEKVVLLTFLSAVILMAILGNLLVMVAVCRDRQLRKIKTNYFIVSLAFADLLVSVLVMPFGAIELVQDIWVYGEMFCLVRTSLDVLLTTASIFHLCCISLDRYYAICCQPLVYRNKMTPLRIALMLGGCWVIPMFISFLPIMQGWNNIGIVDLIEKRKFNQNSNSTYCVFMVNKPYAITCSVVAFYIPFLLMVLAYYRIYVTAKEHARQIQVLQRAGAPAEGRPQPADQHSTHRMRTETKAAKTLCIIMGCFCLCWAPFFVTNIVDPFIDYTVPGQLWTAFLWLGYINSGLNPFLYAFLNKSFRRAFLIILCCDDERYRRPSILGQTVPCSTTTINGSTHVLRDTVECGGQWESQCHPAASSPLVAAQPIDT
Procedure, shortened: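 Guinea pig striatal membranes; radioligand competitive displacement, filtration and scintillation counting after 1 h. Primary screen in duplicate at 25 uM; actives then tested in concentration series; loss of binding signal fitted relative to DMSO.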

[8] = target: rat Adrenergic, Alpha 1A Receptor (Adra1A), Adra1a (gene 29412) (UniProt P43140); test: NVS_GPCR_rAdra1A: NovaScreen (NVS) G Protein-Coupled Receptor Assay for rat Adrenergic, Alpha 1A Receptor (Adra1A) (AID 2283296)
Procedure, shortened: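 Rat cortical membranes pretreated with chlorethyl clonidine; competitive radioligand displacement, 1 h. Filter-based scintillation counting. Primary screen in duplicate at 25 uM, actives followed in concentration series.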

[9] = test system: rat Adrenergic, Alpha 1B Receptor (Adra1B), gene 24173; test: NVS_GPCR_rAdra1B: NovaScreen (NVS) G Protein-Coupled Receptor Assay for rat Adrenergic, Alpha 1B Receptor (Adra1B) (AID 2283297)
Procedure, shortened: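 Rat liver membranes, radioligand displacement with filter-based scintillation detection, 1 h incubation. Primary screen in duplicate at 25 uM; actives retested in concentration series; activity relative to DMSO.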

[10] = target: rat Adrenergic Receptor, Beta (Adrb), Non-selective Binding, Adrb1 (gene 24925) (UniProt P18090); test: NVS_GPCR_rAdrb_NonSelective: NovaScreen (NVS) G Protein-Coupled Receptor Assay for rat Adrenergic Receptor, Beta (Adrb), Non-selective Binding (AID 2283298)
Sequence of rat Adrenergic Receptor, Beta (Adrb), Non-selective Binding, Adrb1 (gene 24925) (P18090 whole entry, looked up): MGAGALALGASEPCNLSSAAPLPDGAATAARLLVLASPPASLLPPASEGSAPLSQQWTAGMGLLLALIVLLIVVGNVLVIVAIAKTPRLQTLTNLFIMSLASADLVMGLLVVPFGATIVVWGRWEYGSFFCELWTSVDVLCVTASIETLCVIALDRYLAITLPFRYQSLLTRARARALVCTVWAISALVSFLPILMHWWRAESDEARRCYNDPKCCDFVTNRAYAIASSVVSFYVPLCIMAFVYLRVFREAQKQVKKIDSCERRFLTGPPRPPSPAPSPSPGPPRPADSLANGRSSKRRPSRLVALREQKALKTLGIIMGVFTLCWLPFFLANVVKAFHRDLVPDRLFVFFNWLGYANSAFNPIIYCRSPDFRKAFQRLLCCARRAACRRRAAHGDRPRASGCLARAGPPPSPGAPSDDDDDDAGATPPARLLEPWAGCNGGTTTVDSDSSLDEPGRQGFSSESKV
Procedure, shortened: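 Non-selective beta-adrenergic radioligand binding in rat cortical membranes, 1 h incubation, filter-based scintillation read-out. Primary screen 25 uM in duplicate; hits retested in concentration-response up to 50 uM, DMSO baseline.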

[11] = target: rat Adrenergic Receptor, Alpha 2 (Adra2), Non-selective Binding, Adra2a (gene 25083) (UniProt P22909); test: NVS_GPCR_rAdra2_NonSelective: NovaScreen (NVS) G Protein-Coupled Receptor Assay for rat Adrenergic Receptor, Alpha 2 (Adra2), Non-selective Binding (AID 2283299)
Procedure, shortened: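 Rat cortical membranes, radioligand competitive displacement read by filter-based scintillation counting 1.25 hours after dosing. Primary screen in duplicate at 25 uM; actives followed up in concentration series.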

[12] = target: rat Gamma-Aminobutyric Acid Type B Receptor (GABBR), Gabbr1 (gene 81657) (UniProt Q9Z0U4); test: NVS_GPCR_rGABBR: NovaScreen (NVS) G Protein-Coupled Receptor Assay for rat Gamma-Aminobutyric Acid Type B Receptor (GABBR) (AID 2283301)
Procedure, shortened: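 Radioligand displacement on rat cortical membranes, 1 h, filter-based scintillation counting. Primary screen at 25 uM in duplicate; compounds passing threshold re-tested in concentration-response up to 50 uM; loss of binding fitted against DMSO.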

[13] = target: rat Histamine Receptor (H3), Hrh3 (gene 85268) (UniProt Q9QYN8); test: NVS_GPCR_rH3: NovaScreen (NVS) G Protein-Coupled Receptor Assay for rat Histamine Receptor (H3) (AID 2283303)
Sequence of rat Histamine Receptor (H3), Hrh3 (gene 85268) (Q9QYN8 whole entry, looked up): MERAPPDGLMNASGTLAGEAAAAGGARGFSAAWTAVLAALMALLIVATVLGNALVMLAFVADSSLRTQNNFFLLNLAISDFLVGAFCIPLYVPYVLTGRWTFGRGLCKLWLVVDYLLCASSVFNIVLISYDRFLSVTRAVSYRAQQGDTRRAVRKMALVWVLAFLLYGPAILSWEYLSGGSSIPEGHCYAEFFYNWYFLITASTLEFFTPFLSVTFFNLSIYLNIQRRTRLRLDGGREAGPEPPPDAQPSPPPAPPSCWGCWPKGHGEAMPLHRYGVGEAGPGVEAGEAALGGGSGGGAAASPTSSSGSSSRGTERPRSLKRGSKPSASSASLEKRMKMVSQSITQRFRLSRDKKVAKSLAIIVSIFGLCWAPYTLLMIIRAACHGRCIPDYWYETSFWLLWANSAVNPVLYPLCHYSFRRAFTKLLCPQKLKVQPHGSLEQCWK
Procedure, shortened: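 Rat forebrain membranes incubated 1 h with compound; radioligand displacement measured by filter-based scintillation counting. Single-concentration duplicates at 25 µM, then concentration-response up to 50 µM, relative to DMSO.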

Adra2b (gene 24174) = Adra2b (gene 24174) (UniProt P19328); test: NVS_GPCR_rmAdra2B: NovaScreen (NVS) G Protein-Coupled Receptor Assay for hybird cells Adrenergic, Alpha 2B Receptor (Adra2B) (AID 2283306)
Sequence of Adra2b (gene 24174) (P19328 whole entry, looked up): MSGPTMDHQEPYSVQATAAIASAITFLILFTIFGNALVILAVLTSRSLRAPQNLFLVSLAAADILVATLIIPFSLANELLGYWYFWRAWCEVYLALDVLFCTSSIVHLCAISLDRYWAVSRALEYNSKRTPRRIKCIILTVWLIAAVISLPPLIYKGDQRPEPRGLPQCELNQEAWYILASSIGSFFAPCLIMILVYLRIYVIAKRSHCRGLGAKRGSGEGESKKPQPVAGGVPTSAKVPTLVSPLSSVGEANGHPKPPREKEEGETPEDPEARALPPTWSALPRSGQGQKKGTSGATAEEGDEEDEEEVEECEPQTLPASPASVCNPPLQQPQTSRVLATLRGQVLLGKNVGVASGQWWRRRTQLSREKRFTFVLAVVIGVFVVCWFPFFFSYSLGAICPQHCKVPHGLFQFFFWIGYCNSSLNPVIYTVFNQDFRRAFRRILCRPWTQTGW
Procedure, shortened: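 Radioligand filter-binding assay on membrane proteins from neuroglioma/blastoma hybrid cells (rodent), 1 h after dosing; scintillation counting, loss of signal vs DMSO. Primary screen in duplicate at 25 uM, actives then run in concentration series.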

[14] = target: rat Neurokinin-1 Receptor (NK1), Tacr1 (gene 24807) (UniProt P14600); test: NVS_GPCR_rNK1: NovaScreen (NVS) G Protein-Coupled Receptor Assay for rat Neurokinin-1 Receptor (NK1) (AID 2283309)
Procedure, shortened: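 Rat submaxillary gland membranes; radioligand displacement read by filter-based scintillation counting after 1 h. Primary screen in duplicate at 25 uM; actives retested in concentration series; loss of binding fitted versus DMSO.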

[15] = target: rat Neurokinin-3 Receptor (NK3), Tacr3 (gene 24808) (UniProt P16177); test: NVS_GPCR_rNK3: NovaScreen (NVS) G Protein-Coupled Receptor Assay for rat Neurokinin-3 Receptor (NK3) (AID 2283310)
Sequence of rat Neurokinin-3 Receptor (NK3), Tacr3 (gene 24808) (P16177 whole entry, looked up): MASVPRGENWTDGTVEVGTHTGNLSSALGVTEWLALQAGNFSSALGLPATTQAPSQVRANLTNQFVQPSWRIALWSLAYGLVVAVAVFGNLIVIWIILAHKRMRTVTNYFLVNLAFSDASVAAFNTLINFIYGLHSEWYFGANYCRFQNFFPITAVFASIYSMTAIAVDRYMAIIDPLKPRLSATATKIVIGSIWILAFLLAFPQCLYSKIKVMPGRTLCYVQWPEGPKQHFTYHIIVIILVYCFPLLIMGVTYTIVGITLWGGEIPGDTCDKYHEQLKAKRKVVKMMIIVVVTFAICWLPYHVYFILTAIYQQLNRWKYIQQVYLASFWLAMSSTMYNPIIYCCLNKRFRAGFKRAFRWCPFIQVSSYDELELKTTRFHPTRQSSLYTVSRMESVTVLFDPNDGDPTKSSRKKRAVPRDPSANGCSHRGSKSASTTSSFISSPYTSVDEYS
Procedure, shortened: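 Rat cortical membranes; radioligand binding with filtration and scintillation counting, 2 h after dosing. Primary screen in duplicate at 25 uM, then concentration-response up to 50 uM; loss of binding signal relative to DMSO.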

[16] = target: human Neonicotinoid receptor (NNR), CHRNA2 (gene 1135) (UniProt Q15822); test: NVS_LGIC_hNNR_NBungSens: NovaScreen (NVS) Ligand-Gated Ion Channel Assay for human Neonicotinoid receptor (NNR) (AID 2283313)
Procedure, shortened: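 Radioligand displacement on human neuroblastoma membranes, 2 h, filter-based scintillation counting. Primary screen in duplicate at 25 uM; chemicals passing threshold (e.g. 30% inhibition) run singleton concentration-response to 50 uM; loss of binding fitted versus DMSO.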

[17] = target: rat Corticotropin Releasing Factor Receptor (CRF), Crhr1 (gene 58959) (UniProt P35353); test: NVS_GPCR_rCRF: NovaScreen (NVS) G Protein-Coupled Receptor Assay for rat Corticotropin Releasing Factor Receptor (CRF) (AID 2283300)
Procedure, shortened: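 Rat cortical membranes used as receptor source in a radioligand competitive displacement binding assay; scintillation read 2 h after dosing. Primary screen run in duplicate at 25 uM; loss of signal versus DMSO baseline indicates binding.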

[18] = target: rat Glutamate Metabotropic Receptor 5 (MGluR5), Grm5 (gene 24418) (UniProt P31424); test: NVS_GPCR_rmMGluR5: NovaScreen (NVS) G Protein-Coupled Receptor Assay for rat Glutamate Metabotropic Receptor 5 (MGluR5) (AID 2283307)
Procedure, shortened: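 Rat whole-brain membrane preparation; filter-based radioligand binding read by scintillation counting, 1.5 h after dosing. Single-point screen at 25 uM in duplicate; hits over threshold (e.g. 30% inhibition) retested in concentration-response up to 50 uM; loss of signal vs DMSO.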

Question: O=[N+]([O-])C(Br)(CO)CO was tested. Which outcome [1] did it give?
Answer: inactive

Question: And the outcome [2]?
Answer: inactive

Question: What about the AC50 [3] of the same compound?
Answer: 40.5 µM (active)

Question: What about the AC50 [4] of the same compound?
Answer: 11 µM (active)

Question: Which results are given for [Cl-].[Cl-].[Hg+2]?
Answer: AC50 [1]: 0.197 µM (active); AC50 [5]: 25 µM (active); AC50 [6]: 38.6 µM (active); AC50 [7]: 7.68 µM (active); AC50 [8]: 12.1 µM (active); AC50 [9]: 3.96 µM (active); AC50 [10]: 35.7 µM (active); AC50 [11]: 6.48 µM (active); AC50 [12]: 18.4 µM (active); AC50 [13]: 24.6 µM (active); AC50 [3]: 14 µM (active); AC50 (Adra2b (gene 24174)): 6.72 µM (active); AC50 [14]: 14.2 µM (active); AC50 [15]: 12.9 µM (active); AC50 [4]: 16.7 µM (active)

Question: For CC(C)(C)OOC(=O)c1ccccc1, which outcome [13] is on record?
Answer: inactive

Question: What about the outcome [14] of the same compound?
Answer: inactive

Question: With O=[N+]([O-])c1ccc(Oc2ccc(Cl)cc2Cl)cc1 as the compound, how does the outcome [1] read?
Answer: inactive

Question: What about the AC50 [10] of the same compound?
Answer: 0.52 µM (active)

Question: For CCCSC(=O)N(CCC)CCC, which outcome [5] is on record?
Answer: inactive

Question: Which outcome [6] does the source give for CCCCCOC(=O)c1ccccc1C(=O)OCCCCC here?
Answer: inactive

Question: And the outcome [7]?
Answer: inactive

Question: Which AC50 [1] does the source give for CCOC(=O)[C@]1(c2ccccc2)Oc2ccccc2[C@@H]1N here?
Answer: 13.1 µM (active)

Question: What about the AC50 [7] of the same compound?
Answer: 4.94 µM (active)

Question: What about the AC50 [2] of the same compound?
Answer: 2.49 µM (active)

Question: What about the AC50 [8] of the same compound?
Answer: 0.38 µM (active)

Question: What about the AC50 [9] of the same compound?
Answer: 0.456 µM (active)

Question: What about the AC50 [10] of the same compound?
Answer: 2.61 µM (active)

Question: What about the AC50 [11] of the same compound?
Answer: 3.76 µM (active)

Question: What about the AC50 [13] of the same compound?
Answer: 10.2 µM (active)

Question: And the AC50 (Adra2b (gene 24174))?
Answer: 1.76 µM (active)

Question: What about the AC50 [4] of the same compound?
Answer: 21.3 µM (active)

Question: And the outcome [16]?
Answer: inactive

Question: Which AC50 [1] does the source give for CCCCCCCCn1sccc1=O here?
Answer: 7.66 µM (active)

Question: And the AC50 [7]?
Answer: 20.2 µM (active)

Question: And the AC50 [13]?
Answer: 10.6 µM (active)

Question: What about the AC50 [3] of the same compound?
Answer: 21.2 µM (active)

Question: What about the AC50 (Adra2b (gene 24174)) of the same compound?
Answer: 26 µM (active)

Question: And the outcome [15]?
Answer: inactive

Question: What about the AC50 [4] of the same compound?
Answer: 32.5 µM (active)

Question: How did the outcome [7] turn out when CC(C)COC(=O)c1ccccc1C(=O)OCC(C)C was run?
Answer: inactive

Question: With CCC[CH2][Sn]([Cl])([CH2]CCC)[CH2]CCC as the compound, how does the outcome [1] read?
Answer: inactive

Question: And the AC50 [5]?
Answer: 10.6 µM (active)

Question: And the AC50 [6]?
Answer: 2.25 µM (active)

Question: And the AC50 [7]?
Answer: 3 µM (active)

Question: And the AC50 [2]?
Answer: 12 µM (active)

Question: What about the AC50 [8] of the same compound?
Answer: 11.3 µM (active)

Question: And the AC50 [9]?
Answer: 3.87 µM (active)

Question: What about the AC50 [10] of the same compound?
Answer: 25 µM (active)

Question: And the AC50 [11]?
Answer: 2.98 µM (active)

Question: What about the AC50 [17] of the same compound?
Answer: 3.75 µM (active)

Question: What about the AC50 [13] of the same compound?
Answer: 15.2 µM (active)

Question: What about the AC50 [3] of the same compound?
Answer: 2.5 µM (active)

Question: What about the outcome (Adra2b (gene 24174)) of the same compound?
Answer: inactive

Question: And the AC50 [18]?
Answer: 25 µM (active)

Question: What about the AC50 [15] of the same compound?
Answer: 1.43 µM (active)

Question: What about the AC50 [4] of the same compound?
Answer: 8.92 µM (active)
